Data published in PubChem BioAssay AID2284090 (EPA ToxCast).
Activity calls are given as the source filed them. Rule for the calls: active = hit-call score of the fitted dose curve at least 0.9, where 1 is the maximum; inactive = score below 0.9.

Molecular target: Cytochrome P450 2C19 (Homo sapiens) (UniProt P33261)
Assay: ERF_FR_ADME_hCYP2C19_Omeprazole: Eurofins (ERF) CYP450-related Enzyme Activity (ADME) Assay for CYP2C19, Omeprazole Substrate
Method: ERF_FR_ADME_hCYP2C19_Omeprazole is a biochemical, single-readout assay that uses extracted gene-proteins in a cell-free assay. Measurements were taken 0.16 hour after chemical dosing in a 96-well plate. See CYP2C19 inhibition (HLM, omeprazole substrate).ERF_FR_ADME_hCYP2C19_Omeprazole is an assay component calculated from the ERF_FR_ADME_hCYP2C19_Omeprazole assay. It is designed to measure enzyme activity using a type of enzyme reporter as detected by peak area response of 5-hydroxyomeprazole with HPLC-MS/MS technology.Data from the assay component ERF_FR_ADME_hCYP2C19_Omeprazole was analyzed at the assay endpoint, ERF_FR_ADME_hCYP2C19_Omeprazole, in the positive analysis fitting direction relative to acetonitrile as the negative control and baseline of activity. Using a type of enzyme reporter, loss-of-signal activity can be used to understand changes in enzymatic activity as they relate to gene CYP2C19. To generalize the intended target to other relatable targets, this assay endpoint is annotated to the cyp intended target family, where the subfamily is steroidogenesis-related.
Assay is performed using 0.5uM omeprazole, cells are pre-incubated for 5 minutes, and then 10 minutes incubation with NADPH at 37C. Test Sample Requirements: Minimum for 1) Screen: 100 ul of 10 mM stock -OR- 1 to 2 mg (pre-weighed). 2) Dose Response: 250 ul of 10 mM stock -OR- 1.5 to 2 mg (pre-weighed).

Cytochrome P450 2C19 (Homo sapiens), sequence (P33261 whole entry, looked up): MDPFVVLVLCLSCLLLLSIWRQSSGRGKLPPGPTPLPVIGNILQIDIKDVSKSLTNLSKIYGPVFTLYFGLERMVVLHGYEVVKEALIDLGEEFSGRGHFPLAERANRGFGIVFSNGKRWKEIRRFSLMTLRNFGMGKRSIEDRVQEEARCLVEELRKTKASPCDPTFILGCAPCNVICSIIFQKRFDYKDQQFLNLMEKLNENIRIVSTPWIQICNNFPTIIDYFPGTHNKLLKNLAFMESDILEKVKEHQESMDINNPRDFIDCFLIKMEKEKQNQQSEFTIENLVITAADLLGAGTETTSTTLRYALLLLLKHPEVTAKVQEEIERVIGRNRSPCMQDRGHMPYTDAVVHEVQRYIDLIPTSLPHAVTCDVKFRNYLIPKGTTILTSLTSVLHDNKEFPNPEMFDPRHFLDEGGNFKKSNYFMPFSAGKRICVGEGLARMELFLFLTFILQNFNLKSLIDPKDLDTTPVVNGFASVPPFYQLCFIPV

Row | SMILES | AC50
1 | O=C(/C=C/c1ccc(O)cc1)CC(=O)/C=C/c1ccc(O)cc1 | 1.74 µM (active)
